Article PMC6212790, “How bacterial xenogeneic silencer rok distinguishes foreign from self DNA in its resident genome”
In all, about 33,000 sequences were measured (“e-score”: median about -0.037, highest 2% from about 0.34 on). The list comes from a sample in which the highest values are over-represented; it also holds similar and randomly drawn sequences.

target: T1, GST-Rok (full length) (Bacillus subtilis subsp. subtilis str. …, UniProt O34857 1-191); assay: protein binding microarray; Rok is a gene silencer of Bacillus subtilis; high values mean tight binding; conditions: protein: recombinant; tags: GST (pTH5325, pDEST15-Magic modified); dsDNA, one strand shown
T1 sequence: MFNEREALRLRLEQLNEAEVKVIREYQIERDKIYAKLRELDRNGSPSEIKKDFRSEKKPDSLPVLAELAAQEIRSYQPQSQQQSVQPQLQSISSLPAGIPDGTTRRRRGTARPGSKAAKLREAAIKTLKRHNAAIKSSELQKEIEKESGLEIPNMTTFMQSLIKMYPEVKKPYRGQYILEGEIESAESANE
How it was run: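 Every oligonucleotide joins a 25-mer constant primer to a 35-mer variable part drawn from a de Bruijn sequence of order 10, so each non-palindromic 8-mer appears at least 32 times and each palindromic 8-mer 16 times. The preference for every 8-mer is reported as a unitless, rank-based enrichment score (E-score). This score spans 0.5 for the most favored 8-mer to −0.5 for the most disfavored.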

Sequence	binding signal
ATACTAGA	0.349 E-score
AGATGAAC	0.165 E-score
AGAGCTTA	-0.044 E-score
ACGTGCTA	0.0361 E-score
ACTAATCG	0.0113 E-score
CGGAGGAA	-0.194 E-score
ACTACAAT	0.344 E-score
ATTTCTAA	0.303 E-score
AATATACG	0.268 E-score
CATATACC	0.259 E-score
AGTATCTC	0.238 E-score
CGTCCTAA	-0.0629 E-score
AGAAACTG	0.12 E-score
GAAACTAA	0.244 E-score
TGTATACA	0.351 E-score
AAATATCC	0.127 E-score
ATATGTAG	0.391 E-score
AACATACA	0.355 E-score
TCGTTCAA	0.0056 E-score
AAAATATT	0.358 E-score
ACATACTA	0.361 E-score
CATGTAGG	0.116 E-score
GCTAGTAA	0.294 E-score

Sequence	binding signal
GGATGTTA	0.0229 E-score
AGGATTAG	0.158 E-score
GTGTATAA	0.246 E-score
TATTAATA	0.368 E-score
CAGAGTTA	-0.0506 E-score
CGGAAATC	0.0575 E-score
CGTCGTTC	-0.0713 E-score
CGTGGTAG	0.295 E-score
AATGTAAT	0.326 E-score
CTTATATA	0.253 E-score
GCTGCTGA	-0.177 E-score
ACTACTAC	0.4 E-score
CTTACCAC	0.00163 E-score
CAAAGCTC	-0.0842 E-score
ACAGCATG	0.0491 E-score
AGTATTTC	0.332 E-score
GTTGATCA	-0.00765 E-score
CTACAACC	0.119 E-score
CTTACTCA	-0.0171 E-score
CTAGTGTC	0.0749 E-score
TCTATCAA	0.212 E-score
GCGTGAAC	0.00198 E-score
ACTCACTA	0.177 E-score

Sequence	binding signal
CGTATTTA	0.261 E-score
AGTAGCTG	0.204 E-score
AATAGAAC	0.0621 E-score
CTTTAAAG	0.0411 E-score
AGATAGTA	0.347 E-score
TACCTAAA	0.37 E-score
ATGTAGTG	0.211 E-score
GACTTCTA	0.0634 E-score
CACAAATA	0.35 E-score
AAGTTTTG	0.00498 E-score
ACTATCAA	0.337 E-score
CAGGACGG	-0.164 E-score
ACTATTGA	0.288 E-score
AACTAGTC	0.206 E-score
CCCAGCGC	-0.157 E-score
AAACCCGT	-0.0147 E-score
AGTATTAT	0.358 E-score
CGATAGAA	0.344 E-score
ATTTCTAC	0.408 E-score
GATATACC	0.291 E-score
AGTAGGTG	0.174 E-score
CTCATCCA	0.013 E-score
AAGGGTTA	-0.101 E-score

Sequence	binding signal
ACCTTGCG	-0.00332 E-score
AAATAGGC	0.00361 E-score
AGAAGGAC	-0.175 E-score
ACGTCAAG	0.0301 E-score
AGCTGCCT	-0.125 E-score
AAATATGA	0.199 E-score
ACCTTATC	0.155 E-score
AATAGAAT	0.329 E-score
CCAAGAAC	-0.19 E-score
GGTAGAAA	0.472 E-score
ATAAAATA	0.426 E-score
ACTGTTCT	0.0222 E-score
CTATGTAA	0.185 E-score
ATCAATTG	0.221 E-score
CTATAGAA	0.275 E-score
CCGATATA	0.297 E-score
GATGGACC	-0.171 E-score
CCGGCGAA	-0.00971 E-score
TTTATAAA	0.367 E-score
TACAACTA	0.368 E-score
CAATTGTC	-0.0649 E-score
GCAACCAC	0.0207 E-score
GATACAGA	-0.0115 E-score

Sequence	binding signal
AATCTAGC	0.2 E-score
CCTAACAG	0.0291 E-score
ACCACAAG	-0.065 E-score
ATCTACTG	0.382 E-score
AGAATCTA	0.337 E-score
AAATTACG	0.194 E-score
TACTTACA	0.331 E-score
AGTGACAG	-0.0878 E-score
CATTACCA	0.14 E-score
ACGTTAAG	-0.0138 E-score
GGAATGTA	0.103 E-score
CAACTAGA	0.247 E-score
ATTATACC	0.269 E-score
AGCGTACT	0.0975 E-score
CAGTTTTC	0.0134 E-score
CGGTAGAG	0.0632 E-score
AACTACTA	0.474 E-score
AATTATAG	0.381 E-score
CATATGTC	-0.0495 E-score
ATAACATG	0.152 E-score
TTGTACAA	0.387 E-score
AACGACTC	-0.0273 E-score
ATAGTTAA	0.329 E-score
